Test [1] concerns the target Progesterone receptor (Homo sapiens) (UniProt P06401). The test can be described thus: qHTS assay to identify small molecule agonists of the progesterone receptor (PR) signaling pathway (AID 1346784; calls by dose curve; note: nearly all actives have a fitted effect of over 30% in size). Summed up: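 PR-UAS-bla HEK 293T cells (beta-lactamase reporter under UAS) in 2% charcoal-stripped FBS, dosed with 23 nL compound after 6 hr, incubated 16hr at 37C. LiveBLAzer B/G FRET substrate added, fluorescence read after 2 hours.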

For test [2] the target is unchanged. The test can be described thus: qHTS assay to identify small molecule antagonists of the progesterone receptor (PR) signaling pathway (AID 1346795; active = well fitted inhibition curve with a large enough effect in the signal ratio in the repeat runs, not every such curve was filed as active; the % refers to the signal ratio; note: potency is the fitted concentration of half-maximal effect). The essentials:
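PR-UAS-bla HEK293T cells with beta-lactamase reporter under UAS control, in 2% charcoal-stripped FBS, treated with compounds plus 1 nM promegestone (R5020, final) for 16 hr at 37C. Read-out: FRET beta-lactamase substrate fluorescence after 2 hr at room temperature.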

The nature of test [3]: qHTS assay to identify small molecule antagonists of the progesterone receptor (PR) signaling pathway - cell viability counter screen (AID 1346798). Note: series mostly up to about 92 µM; nearly all actives have a fitted effect of over 50% in size. The essentials: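 PR-UAS-bla HEK293T cells, 3,000/well in 2% charcoal-stripped FBS medium, dosed with compounds plus R5020 agonist and incubated 16 h at 37C. Viability then measured in the same wells by CellTiter-Glo luminescence after 30 min at RT.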

A short description of test [4]: qHTS assay to identify small molecule agonists of the progesterone receptor (PR) signaling pathway - cell viability counter screen (AID 1346799; calls by dose curve; note: nearly all actives have a fitted effect of over 45% in size). Summed up: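 Counter screen in the PR-UAS-bla HEK293T wells (2% charcoal-stripped FBS, 16 h compound exposure at 37 C) after the bla read. CellTiter-Glo added, 30 min at room temperature, luminescence read as cell viability.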

Test [5] can be described thus: qHTS assay to identify small molecule antagonists of the TGF-beta/Smad signaling pathway - cell viability counter screen (AID 1346824). Note: nearly all actives have a fitted effect of over 50% in size. The essentials:
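Cytotoxicity counter-screen run in the same wells as the beta-lactamase Smad reporter read: CellTiter-Glo luminescence after 30 min at room temperature. HEK 293T SBE-bla cells had 5 hr compound exposure at 37 C with TGF-beta1 (0.25 ng/mL stock).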

Test [6] in a line: qHTS assay to identify small molecule agonists of the TGF-beta/Smad signaling pathway - cell viability counter screen (AID 1346829). Note: top concentration of the series differs between compounds; nearly all actives have a fitted effect of over 45% in size. Summed up: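 After overnight seating at 37 C and 5% CO2, reporter cells got compounds for 5 hr and FRET substrate for 2 hr; cell viability then came from CellTiter-Glo luminescence.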
Test [7] is described as follows: qHTS assay to identify small molecule agonists of the TGF-beta/Smad signaling pathway (AID 1346859; active = well fitted activation curve with a large enough effect in the signal ratio in the repeat runs, not every such curve was filed as active; the % refers to the signal ratio; note: series mostly up to about 77 µM). The essentials: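 SBE-bla HEK293T cells plated overnight, then compound exposure for 5 h at 37 C. Beta-lactamase reporter read with LiveBLAzer B/G FRET substrate after 2 h at room temperature, fluorescence at 405 nm excitation, 460/530 nm emission.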
The target in test [8] is Thyrotropin-releasing hormone receptor (Homo sapiens) (UniProt P34981). Briefly: qHTS assay to identify small molecule antagonists of the thyrotropin-releasing hormone receptor (TRHR) signaling pathway (AID 1346877; active = well fitted inhibition curve with a large enough effect in the repeat runs, not every such curve was filed as active; note: series mostly up to about 51 µM). Summed up: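 Screening used HEK293 cells engineered with TRHR, with a brief 5 min room-temperature compound exposure preceding addition of TRH to 1 nM. The read-out was kinetic calcium-dye fluorescence, concentration-response from 15 doses in triplicate.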

Test [9] shares this target. The test can be described thus: qHTS assay to identify small molecule agonists of the thyrotropin-releasing hormone receptor (TRHR) signaling pathway (AID 1346891; calls by dose curve; note: series mostly up to about 58 µM). The essentials: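 HEK293 cells expressing TRHR plated 18 h at 37 C/5% CO2, calcium dye-loaded 2 h at 37 C, then compound added (agonist mode); kinetic calcium fluorescence read 3 min at 1 s intervals; 15 concentrations in triplicate.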

A short description of test [10]: Human pregnane X receptor (PXR) small molecule agonists, qHTS cell viability counter screen (AID 1346977). Note: nearly all actives have a fitted effect of over 50% in size. Summed up:
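PXR-Luc HepG2 cells (2,000/well, 5% charcoal-stripped FBS) preincubated 5 hr, then exposed to compounds 24 hr at 37 C. Viability read in the same wells by CellTiter-Fluor fluorescence, reagent added at 23 hr, 1 hr incubation.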

A number with no mark means an inactive call. Inconclusive results are not listed. Active and inactive are the calls of the source. Unless noted, calls come from the whole dose curve; as a rule, active = well fitted curve in the direction sought with a large enough effect in the repeat runs; inconclusive = weak or mixed curves; inactive = no such curve, though single readings can be large; an effect the other way counts as inactive or inconclusive.

Sequence of Thyrotropin-releasing hormone receptor (Homo sapiens) (P34981 whole entry, looked up): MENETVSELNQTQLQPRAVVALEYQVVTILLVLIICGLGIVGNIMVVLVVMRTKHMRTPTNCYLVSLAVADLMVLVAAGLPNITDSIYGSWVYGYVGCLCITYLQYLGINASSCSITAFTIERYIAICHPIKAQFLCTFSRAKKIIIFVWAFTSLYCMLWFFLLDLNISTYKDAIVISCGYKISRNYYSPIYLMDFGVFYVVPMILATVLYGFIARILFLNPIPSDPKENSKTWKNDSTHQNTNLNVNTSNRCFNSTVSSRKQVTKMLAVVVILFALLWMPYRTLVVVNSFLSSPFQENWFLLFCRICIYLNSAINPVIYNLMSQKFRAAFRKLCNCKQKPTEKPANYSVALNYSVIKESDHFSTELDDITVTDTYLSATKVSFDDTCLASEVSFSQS
Sequence of Progesterone receptor (Homo sapiens) (P06401 whole entry, looked up): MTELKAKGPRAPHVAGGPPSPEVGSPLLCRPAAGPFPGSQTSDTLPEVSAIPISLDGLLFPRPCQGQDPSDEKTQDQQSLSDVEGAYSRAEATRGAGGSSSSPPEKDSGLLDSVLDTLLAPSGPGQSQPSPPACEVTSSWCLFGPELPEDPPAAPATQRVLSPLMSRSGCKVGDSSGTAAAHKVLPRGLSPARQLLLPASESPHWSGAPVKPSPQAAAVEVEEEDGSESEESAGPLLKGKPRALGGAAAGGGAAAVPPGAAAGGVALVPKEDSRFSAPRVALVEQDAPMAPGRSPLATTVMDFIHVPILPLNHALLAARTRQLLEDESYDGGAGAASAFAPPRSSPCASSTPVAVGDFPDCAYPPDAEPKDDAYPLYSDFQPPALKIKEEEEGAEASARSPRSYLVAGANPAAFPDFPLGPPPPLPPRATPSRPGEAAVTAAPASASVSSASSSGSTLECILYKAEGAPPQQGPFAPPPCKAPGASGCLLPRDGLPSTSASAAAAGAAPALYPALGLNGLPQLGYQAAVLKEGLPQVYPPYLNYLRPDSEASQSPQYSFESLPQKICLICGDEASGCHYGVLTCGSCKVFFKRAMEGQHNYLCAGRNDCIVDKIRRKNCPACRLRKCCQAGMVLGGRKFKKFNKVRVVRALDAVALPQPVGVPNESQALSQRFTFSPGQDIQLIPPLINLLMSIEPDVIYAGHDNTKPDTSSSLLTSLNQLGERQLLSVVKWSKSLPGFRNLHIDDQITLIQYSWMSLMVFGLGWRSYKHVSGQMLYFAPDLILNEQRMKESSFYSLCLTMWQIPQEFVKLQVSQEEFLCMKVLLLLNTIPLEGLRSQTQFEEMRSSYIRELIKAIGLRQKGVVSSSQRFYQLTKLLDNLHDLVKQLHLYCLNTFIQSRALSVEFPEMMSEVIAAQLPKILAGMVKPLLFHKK

For `COc1ccccc1N1CCN(CCCNc2cc(=O)n(C)c(=O)n2C)CC1`, the Potency result in test [1], in test [2], in [3], in [4], in [9] and in [10] was “inactive” each time. Moreover, the result in test [5], in test [6], in [7] and in test [8] was inactive.
Consider `OCc1c2ccccc2cc2ccccc12`, for which the Potency result in test [1], in [3], in test [4], in test [9] and in test [10] was “inactive” throughout. In addition, in test [2], the Potency is 54.6 µM (active). Moreover, the result in test [5], in test [6], in test [7] and in test [8] was inactive.
In the case of `CCOC(=O)C(Br)c1ccccc1` (stereo unspecified), the Potency entry in test [1], in [2], in test [3], in [4] and in test [10] was “inactive” each time. Besides, the compound was called inactive in [5], in test [6] and in [7].
For the compound `NS(=O)(=O)c1cc(-c2nn[nH]n2)c(NCc2cccs2)cc1Cl`, the Potency entry in [1], in [2], in test [3], in test [4], in test [9] and in [10] was “inactive” throughout. Moreover, the result in test [5], in test [6], in test [7] and in test [8] was inactive.
On to `C=CC1CO1` (stereo unspecified), for which the Potency entry in [1], in test [2], in test [3], in [4], in [9] and in test [10] was “inactive” each time. Besides, the result in [5], in test [6], in test [7] and in test [8] was inactive.
Regarding `CCCc1c2oc(C(=O)O)cc(=O)c2cc2c(=O)cc(C(=O)O)n(CC)c12`, the Potency result in test [1], in test [2], in test [3], in [4] and in test [10] was “inactive” each time. In addition, the compound was called inactive in test [5], in test [6] and in [7].
For `OC[C@H]1O[C@@H](O[C@H]2[C@H](O)[C@@H](O)[C@H](O)O[C@@H]2CO)[C@H](O)[C@@H](O)[C@H]1O`, the Potency result in test [1], in test [2], in test [3], in [4], in [9] and in [10] was “inactive” throughout. Also, the compound was called inactive in test [5], in test [6], in [7] and in test [8].
For the compound `CN1C(=O)CC(c2ccccc2)C1=O` (stereo unspecified), the Potency entry in [1], in [2], in test [3], in [4] and in [10] was “inactive” each time. Moreover, the compound was classed as inactive in test [5], in test [6] and in test [7].
Consider `Cc1onc(-c2ccccc2)c1C(=O)Cl`, for which the Potency result in [1], in test [2], in [3], in [4], in test [9] and in test [10] was “inactive” in each case. In addition, the compound was classed as inactive in [5], in [6], in test [7] and in test [8].
`CCCCCCCCOC(=O)CCCCCCCCC(=O)OCCCCCCCC`: the Potency result in [1], in test [2], in test [3], in [4], in test [9] and in test [10] was “inactive” throughout. Besides, the result in [5], in [6], in test [7] and in test [8] was inactive.
Regarding `Cc1ccc(C(C)C)cc1O`, the Potency entry in [1], in test [2], in [3], in test [4] and in test [10] was “inactive” throughout. In addition, the result in test [5], in test [6] and in [7] was inactive.
On to `CCCCCOc1ccc(C2SC(=O)NC2=O)cc1OCC` (stereo unspecified), for which the Potency result in test [1], in [2], in test [3], in [4], in [9] and in [10] was “inactive” in each case. In addition, the compound was classed as inactive in test [5], in [6] and in test [8].
On to `CCCCCCCOC(=O)CCC`, for which the Potency result in test [1], in test [2], in test [3] and in test [4] was “inactive” in each case. The compound was called inactive in test [6] and in test [7].
Regarding `CCCCC(CC)COC(=O)COc1cc(Cl)c(Cl)cc1Cl` (stereo unspecified), the Potency result in test [1], in test [2], in test [3], in test [4], in test [9] and in test [10] was “inactive” throughout. For the same compound, the call in test [5], in test [7] and in [8] was inactive.
Turning to `CCc1nnc(NS(=O)(=O)c2ccc(N)cc2)s1`, the Potency entry in [1], in test [2] and in test [3] was “inactive” throughout. The result in [5], in test [6] and in test [7] was inactive.
For `O=C1Nc2ccc([N+](=O)[O-])cc2C1=O`, the Potency entry in [1], in test [2], in test [3] and in test [9] was “inactive” throughout. The outcome in test [5], in test [6], in test [7] and in test [8] was inactive.
For `O=C1CCCCC1C1CCCCC1` (stereo unspecified), the Potency result in test [1], in [2], in [3], in test [4], in test [9] and in [10] was “inactive” throughout. The compound was classed as inactive in test [5], in [7] and in test [8].
In the case of `C=Cc1ccccc1`, the Potency entry in test [1], in test [2], in test [3], in test [4] and in [10] was “inactive” each time. For the same compound, the result in test [6] and in [7] was inactive.

The values above are taken from PubChem BioAssay (Tox21).
